Records with an inconclusive call do not appear. Entries that show only a call come without a potency. Calls of active or inactive are those of the source. Calls come from the whole dose curve; as a rule, active = well fitted activation curve with a large enough effect in the repeat runs; inconclusive = weak or mixed curves; inactive = no such curve, though single readings can be large or run the other way.
Potency is the fitted concentration of half-maximal effect.

Chain of Aryl hydrocarbon receptor (Homo sapiens) (P35869 whole entry, looked up): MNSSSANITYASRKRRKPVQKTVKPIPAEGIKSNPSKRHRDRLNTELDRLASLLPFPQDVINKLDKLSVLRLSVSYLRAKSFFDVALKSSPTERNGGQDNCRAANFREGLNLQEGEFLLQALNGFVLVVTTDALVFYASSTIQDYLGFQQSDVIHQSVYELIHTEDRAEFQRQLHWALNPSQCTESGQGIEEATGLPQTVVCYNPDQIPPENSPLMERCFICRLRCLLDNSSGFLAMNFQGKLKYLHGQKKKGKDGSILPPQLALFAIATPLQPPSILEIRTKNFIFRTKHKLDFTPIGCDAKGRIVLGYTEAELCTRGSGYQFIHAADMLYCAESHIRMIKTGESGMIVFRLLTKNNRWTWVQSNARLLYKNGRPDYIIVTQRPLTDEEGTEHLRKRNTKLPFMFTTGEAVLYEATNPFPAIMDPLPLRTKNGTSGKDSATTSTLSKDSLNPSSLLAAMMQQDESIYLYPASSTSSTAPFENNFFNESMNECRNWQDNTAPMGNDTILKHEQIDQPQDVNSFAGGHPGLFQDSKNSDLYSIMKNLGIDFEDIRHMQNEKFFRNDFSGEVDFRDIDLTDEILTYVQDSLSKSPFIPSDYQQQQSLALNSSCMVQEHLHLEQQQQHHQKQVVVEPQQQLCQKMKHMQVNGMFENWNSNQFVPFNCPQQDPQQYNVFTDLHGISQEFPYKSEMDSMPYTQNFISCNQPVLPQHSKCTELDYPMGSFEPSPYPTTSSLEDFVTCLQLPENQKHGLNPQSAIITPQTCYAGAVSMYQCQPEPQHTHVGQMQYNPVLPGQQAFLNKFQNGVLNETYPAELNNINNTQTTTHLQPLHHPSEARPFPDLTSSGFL

In this experiment the target is Aryl hydrocarbon receptor (Homo sapiens) (UniProt P35869). Put plainly: qHTS assay to identify small molecule that activate the aryl hydrocarbon receptor (AhR) signaling pathway (AID 743085).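 For activation: HG2L7.5c1 human HepG2 liver cells with stably integrated DRE-driven firefly reporter.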 Note: nearly all actives have a fitted effect of over 15% in size. The conditions noted are these: HepG2 AhR-luc (HG2L7.5c1), luciferase, 24 h; series mostly up to 70.3 µM. An excerpt:
U.S. Tox21 Program National Center for Advancing Translational Sciences [NCATS] NIH Chemical Genomics Center [NCGC] U.S. Environmental Protection Agency [EPA] National Institutes of Environmental Health Sciences [NIEHS] National Toxicology Program [NTP] U.S. Food and Drug Administration [FDA] Tox21 Assay overview: The Aryl hydrocarbon Receptor (AhR), a member of the family of basic helix-loop-helix transcription factors, is crucial to adaptive responses to environmental changes. AhR mediates cellular responses to environmental pollutants such as aromatic hydrocarbons through induction of phase I and II enzymes but also interacts with other nuclear receptor signaling pathways. A cell based HepG2-AhR-luc assay (HG2L7.5c1 cell line, developed by Dr. Michael S. Denison, University of California at Davis, was used to assess the activation of AhR. HepG2 (human hepatocellular carcinoma) cells were stably transfected with an Ah receptor-responsive firefly luciferase reporter gene plasmid containing 20 dioxin responsive elements and luciferase reporter gene. Increased luciferase activity can be used to identify the compounds that induce AhR activation.
Tox21 Assay Protocol Summary: 4000 cells in 5 uL/well were dispensed into white wall/solid bottom 1536-well plates using a Multidrop Combi (Thermo Fisher Scientific Inc., Waltham, MA) dispenser. After the assay plates were incubated at 37C for 5 h, 23 nL of compound or DMSO vehicle was transferred to the assay plates by a pintool station (Kalypsys, San Diego, CA). The plates were incubated at 37C for 24 hr. After 1 ul/well of CellTiter-Fluor reagent (Promega, Madison, WI) was added into the assay plates using a Flying Reagent Dispenser (FRD) (Aurora Discovery, CA), the assay plates were incubated at 37C for 30 min. The fluorescence intensity in the plates was measured using a ViewLux plate reader (PerkinElmer, Shelton, CT), followed by the addition of 4 uL of ONE-Glo Luciferase Assay reagent (Promega) using an FRD (Aurora Discovery). After the assay plates were incubated at room temperature for 30 min, luminescence intensity was measured using a ViewLux plate reader (Perkin Elmer).
Consider `C[C@@H](N)C(=O)O`, for which the Potency entry was “inactive”. Under `Cc1ccsc1C(=CCCN1CCC[C@@H](C(=O)O)C1)c1sccc1C` stands “inactive”. Next, `Clc1cccc(-c2cc(Cl)cc(Cl)c2)c1`: “inactive”; `CCOC(=O)CS`: “inactive”. Regarding `CC(C)CC(=O)OCc1ccccc1`, the Potency result is “inactive”. Next, `FC(F)(F)C(F)(F)C(F)(F)C(F)(F)C(F)(F)C(F)(F)C(F)(F)C(F)(F)Br`: “inactive”.

Consider `CN(CCCN1c2ccccc2CCc2ccccc21)CC(=O)c1ccc(Cl)cc1`, for which the Potency is 29.8 µM (active).

Turning to `Oc1ccccc1C=NCc1ccccc1`, the Potency entry was “inactive”.

For `O=Cc1ccc(F)c(Br)c1`, the Potency entry was “inactive”. Take `CCCCCCCCCC#N`: the Potency result was “inactive”. `CN1CCN(c2c(F)cc3c(=O)c(C(=O)O)cn(CCF)c3c2F)CC1`: the Potency entry was “inactive”. Under `CCOC(=O)C1CC(=O)C(=C(O)C2CC2)C(=O)C1` (stereo not given) stands “inactive”; under `CCCCCCCCc1ccc(S(=O)(=O)O)cc1`, “inactive”; under `C=Cc1ccccc1`, “inactive”. Under `CCCc1c2oc(C(=O)O)cc(=O)c2cc2c(=O)cc(C(=O)O)n(CC)c12` stands “inactive”; under `Cc1ncc(CO)c(CN)c1O`, “inactive”; under `OCc1c2ccccc2cc2ccccc12`, “inactive”.

For `NS(=O)(=O)c1cc(-c2nn[nH]n2)c(NCc2cccs2)cc1Cl`, the Potency entry is “inactive”. Next, `CN(C)CC[C@@H](c1ccc(Cl)cc1)c1ccccn1`: “inactive”; `O=c1[nH]cnc2c1ncn2[C@@H]1O[C@H](CO)[C@@H](O)[C@H]1O`: “inactive”. As for `CCc1cc(Cl)c(OC)c(C(=O)NC[C@@H]2CCCN2CC)c1O`, the Potency entry was “inactive”.

Regarding `CN(C)Cc1ccccc1`, the Potency entry was “inactive”. For `Oc1ccccc1F`, the Potency entry was “inactive”.

On to `C=CCCCCCCCCO`, for which the Potency entry was “inactive”. Under `C[C@@H]1CN(c2c(F)c(N)c3c(=O)c(C(=O)O)cn(C4CC4)c3c2F)C[C@H](C)N1` stands “inactive”; under `COc1ccccc1N1CCN(CCCNc2cc(=O)n(C)c(=O)n2C)CC1`, “inactive”. In the case of `CC(C)C1=CC2=CC[C@@H]3[C@](C)(CCC[C@@]3(C)C(=O)O)[C@H]2CC1`, the Potency result is “inactive”. Under `COc1nc(C)nc(NC(=O)NS(=O)(=O)c2ccccc2OCCCl)n1` stands “inactive”; under `O=C(O)C(=O)Cc1c[nH]c2ccccc12`, 6.11 µM (active); under `CN1CCN(C2=Nc3cc(F)ccc3Cc3ccccc32)CC1`, “inactive”.

On to `FC(F)(F)C(Cl)(Cl)Cl`, for which the Potency entry is “inactive”. Next, `C=C(C)C(=O)OCCOP(=O)(O)O`: “inactive”.

`CC(=O)Nc1ccc(C)c(Cl)c1`: the Potency entry is “inactive”. Consider `CCN[C@H]1CN(CCCOC)S(=O)(=O)c2sc(S(N)(=O)=O)cc21`, for which the Potency result is “inactive”. Next, `CC(CNC1CCCCC1)OC(=O)c1ccccc1` (stereo not given): “inactive”; `COc1ccc(Nc2ccc(OC)cc2)cc1`: “inactive”.

For `O=C(O)CN(CCN(CC(=O)O)CC(=O)O)CCN(CC(=O)O)CC(=O)O`, the Potency entry was “inactive”. Under `COc1cc(Cl)ccc1Cl` stands “inactive”. Under `CC1=C2[C@H](/C=C(\C)C(=O)O)CC[C@@H](C)[C@H]2CC1` stands “inactive”; under `CCOC(=O)COc1ccc2c(c1)CC(NCC(O)c1cccc(Cl)c1)CC2` (stereo not given), “inactive”.

These data come from PubChem BioAssay (Tox21).
